From PubChem BioAssay AID687001 (Broad Institute, 2013)
Potency and affinity values are given separately. Activity calls are given as the source filed them.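 Rule for the calls: active = signal-lowering compounds whose fitted half-maximal concentration is at or below twice the top tested dose in every run; inconclusive = runs disagree, flat 30 to 70% inhibition, or poor curve fit; inactive = the rest.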

target: Protein S100-A4 (Homo sapiens) (UniProt P26447); assay: S100A4-myosin IIA binding inhibitor potency, dose response, biochemical, fluorescence polarization, cherry-picked hits (AID 687001); details: FP, S100A4/TAMRA-myosin IIA peptide binding; series mostly up to 11 µM; activity change, negative = inhibition: at the top concentration;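 note: 0% = DMSO neutral control wells and -100% = TFP positive control wells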
Sequence (P26447 whole entry, looked up): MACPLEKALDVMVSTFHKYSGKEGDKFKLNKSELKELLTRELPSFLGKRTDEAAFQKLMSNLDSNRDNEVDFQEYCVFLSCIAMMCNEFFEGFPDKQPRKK

Activity change, negative = inhibition, inactive:
COc1ccccc1N(C)S(=O)(=O)c1ccc(C(=O)NCC2CCCCC2)cc1 11.9%
CC(C)OCCCNC(=O)c1ccccc1NC(=O)C1=CSCCO1 -5.74%
C[C@H]1CN([C@@H](C)CO)C(=O)c2cc(C#CC3CCCCC3)cnc2O[C@H]1CN(C)Cc1cncnc1 3.75%
CCCN(CC(=O)Nc1ccccc1C)C(=O)C1CC(=O)N(c2cccc(C)c2C)C1 (centres undefined) -1.18%
O=C(/C=C/c1cccc(Cl)c1)NCCCN1CCOCC1 -0.231%
Cc1ccc(OCCOCCn2cnc3ccccc3c2=O)c([N+](=O)[O-])c1 3.84%
COc1ccc2c3c(n(C)c2c1)[C@@H](CO)N(C(=O)Nc1ccc(F)cc1)CC31CCN(C)CC1 2.05%
COc1cc(Cl)ccc1OCc1cc(C(=O)N(C)Cc2nnc(C)o2)no1 0.129%
Cc1ccc(-c2csc(NC3OC(=O)c4ccccc43)n2)cc1 (centres undefined) -3.06%
Cc1cc2nnc(SCC(=O)NCC(c3ccccc3)N(C)C)n2c2ccccc12 (centres undefined) -5.05%
O=S(=O)(NCC(c1ccc2c(c1)OCO2)N1CCN(c2ccccc2)CC1)c1ccccc1 (centres undefined) 1.36%
COc1ccc(NC(=O)N(C)C[C@@H]2OCCCC[C@@H](C)Oc3ccc(NS(=O)(=O)c4ccc(Cl)cc4)cc3C(=O)N([C@H](C)CO)C[C@@H]2C)cc1 20%
O=C(C[C@H]1C[C@H]2c3cc(NC(=O)Cc4ccncc4)ccc3O[C@H]2[C@H](CO)O1)NCc1ccccn1 10.1%
C[C@@H]1CN([C@@H](C)CO)C(=O)c2cccc(NS(=O)(=O)c3ccc(F)cc3)c2O[C@H]1CN(C)C(=O)NC1CCCCC1 1.57%
CCn1nc(C(=O)Nc2cc(Cl)ccc2-n2cncn2)c2ccccc2c1=O 4.26%
Cc1oc(-c2ccc(Cl)cc2)nc1CS(=O)CC(=O)NCCCN1CCN(Cc2ccccc2)CC1 (centres undefined) -3.78%
COc1cc(OC)cc(C(=O)N2CCCc3ccccc32)c1 -4.36%
Cc1ccc(S(=O)(=O)N2CCOCC2)cc1NC(=O)COC(=O)Cc1cccs1 -1.47%
CC(C)C(=O)Nc1ccc2c(c1)C(=O)N(C)[C@H]1CC[C@H](CC(=O)Nc3cccc(F)c3)O[C@@H]1CO2 -3.5%
COc1ccc(S(=O)(=O)NCC2CCCN(Cc3cccc(C(C)=O)c3)C2)cc1 (centres undefined) 10.8%
COc1ccc(C)cc1NS(=O)(=O)c1ccc2c(c1)N(C)CCO2 -2.05%
O=C1O[C@@H](c2ccccc2)C[C@@H](O)C(=O)CCCCc2ccccc21 -1.69%
COc1ccc(C(CNC(=O)CNC(=O)c2ccc(F)cc2)N2CCCC2)cc1 (centres undefined) -0.057%
COCCn1c(SCC(=O)Nc2ccc(NC(C)=O)cc2)nc2ccccc2c1=O -1.93%
O=C1CCc2cc(S(=O)(=O)N3CCCCC3)cc3c2N1CCC3 28.8%
COCCCNc1nc2ccccc2nc1NS(=O)(=O)c1cc(Cl)ccc1Cl -1.43%
COc1ccc(S(=O)(=O)N(C)C[C@@H]2OCCCC[C@@H](C)Oc3ccc(NC(=O)Nc4ccc(C(F)(F)F)cc4)cc3C(=O)N([C@H](C)CO)C[C@@H]2C)cc1 3.23% [at 10 µM]
O=C(CCc1ccccc1)Nc1sc2c(c1C(=O)O)CCCC2 -4.68%
CNC[C@@H]1OCCCC[C@H](C)Oc2ccc(NS(C)(=O)=O)cc2C(=O)N([C@@H](C)CO)C[C@@H]1C 3.23%
CC(C)NC(=O)c1ccc(COc2cc(Cl)ccc2Cl)o1 1.71%
Cc1ccc(N2CCN(C(=O)c3[nH]c(C(F)(F)F)nc3-c3ccccc3)CC2)cc1 -4.62%
COc1cccc(NC(=O)CC2Oc3ccccc3NC2=O)c1 (centres undefined) -1.91%
C[C@@H]1CN([C@H](C)CO)C(=O)c2ccccc2-c2ccccc2CO[C@H]1CN(C)C(=O)Oc1ccccc1 -2.82%
O=C(CSc1nc2cc(Cl)ccc2s1)c1ccco1 5.96%
CC(C)c1ccc(/C=C(\NC(=O)c2ccccc2)C(=O)NCCCn2ccnc2)cc1 -3.44%
COc1ccc(-c2ccc3c(c2)O[C@H](CN(C)Cc2cccnc2)[C@@H](C)CN([C@H](C)CO)S3(=O)=O)cc1 2.75%
CC(C)(C)c1cc(CCC(=O)N2CCC2)cc(C(C)(C)C)c1O -0.818%
O=C(Nc1ccc2ccccc2c1)c1ccccc1Cl 0.242%
CN(C(=O)CCc1cn(C)c2ccccc12)c1ccc(Oc2cccnc2)cc1 2.71%
